Test results published in PubChem BioAssay (NCI).
The panel holds about 83,000 compounds, 20% with a hit somewhere; the sample as a whole holds those more often.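 Assay: single dose, 48 h. Readout: percent growth (0 = no net growth; negative = cell death). Active: <10.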 Values without a mark were called inactive. The source made the active and inactive calls.

These molecules were tested on ACHN renal (assay: NCI-60 one-dose screen, 48 h (100 = growth as untreated, 0 = no growth, -100 = all killed)). Details: 10 µM unless noted.

Structure (SMILES)	growth
CC(O)c1nc2c(c(=O)n(C)c(=O)n2C)n1C (centres undefined)	105%
Cc1ccc(NC(=O)Nc2ccc(-c3cccnc3)cc2N2CCC(CO)CC2)cc1	81.2%
CCCCCCCCCCCCCCCCN=C(CC(=O)O)C(=O)O	105%
COc1ccc(CCN2CCCN3C2=Nc2ccccc2S3(=O)=O)cc1	51%
Cc1nnc(Nc2ccc(NC(=O)Nc3ccc(Cl)cc3)cc2)c2ccccc12	58.8%
CCCCCCCCCCSc1ncnc2nc[nH]c12	63.9%
C=C(C[C@](O)(C(=O)/C=C/c1ccc(Cl)cc1)C(=O)OC)c1ccccc1	72.2%
O=C(/C=C/c1ccccc1Cl)c1ccc(O)cc1	78.9%
CC(=O)NC1(C(=O)O)CCCC1	105%
CCOC(=O)c1cc(-c2cccnc2)nc2c(Cl)cc(Cl)cc12	73.8%
CN1C(=O)/C(=C/c2nc(-c3cccc(F)c3)n3ccccc23)c2ccccc21	39.9%
O=C1C(=O)c2ccc(Br)cc2-c2cc(Br)ccc21	39%
CCN1CCN(c2cc(-c3cn[nH]c3-c3cc(C)cc(OC)c3)nc(-c3cccnc3)n2)CC1	73.7%
ClC1=C(Cl)C(Cl)=C(Cl)C1=C/C=C/c1ccccc1	-74% (active)
O=C(CN1CCCCC1)Sc1nnc2sc3ccccc3n12	118%
CN1CCN(Cc2ccc(NC(=O)c3[nH]ncc3Nc3ccnc4ccnn34)cc2)CC1	66.4%
CC1=CC(=O)C(C(C)=Nc2ccccc2Cl)C(=O)O1 (centres undefined)	98.1%
CSc1ncc2ncn(C3OC(CO)C(O)C3O)c2n1 (centres undefined)	105%
COc1ccc2nc3cc(Cl)ccc3c(Nc3cc(C(C)C)c(O)cc3C)c2c1	61.6%
c1cnc2ccc3ncccc3c2c1	82.1%
O=C(Nc1ccc(Cl)cc1)Nc1ccc(Oc2nncc3ccccc23)cc1	-15.1% (active)
CCCCCCCC/C=C/CCCCCCCC1=NC(C)(C)CN1CCO	24.4%
CN(CC(=O)N(Cc1ccc(C2CCCCC2)cc1)c1ccc(C(=O)O)cc1)S(=O)(=O)c1c(F)c(F)c(F)c(F)c1F	68.7%
CCN(CC)CCCNCCCNc1cc(OC)cc2cccnc12	101%
